Screening results from PubChem.
This is a sample that favours compounds with a hit; in the whole collection about 21% have one here.
Shiga toxin inh: A qHTS for Small Molecule Inhibitors of Shiga Toxin | Vero cells, Shiga toxin protein synthesis inhibition reporter | inhibition, % at 38.7 µM | hit rate 9.2% among 290,000 | AID 2315, 2010; in the data active means inhibition mostly above about 28%, no sharp cut-off; inactive means mostly below about 43%; further: 0% is about no effect
HCMV antiviral: qHTS Assay for inhibitors of the human cytomegalovirus (HCMV). hit rate 4.5% among 410,000. activity change, negative = inhibition, % at 57.5 µM. HFF cells, HCMV-luciferase reporter, 72 h; stronger effect = lower value; in the data active means activity change below about -60%; inconclusive means no clear call, values can overlap the other calls; inactive means above about -39%; further: on the % scale 0 is the no-effect control and ±100 the full control effect
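Steps: HFFs plated, 16 h 37C; compounds added; HCMV-luciferase added to MOI 1 PFU/cell; 72 h 37C; OneGlo reagent, 5 min room temperature; luminescence read, normalized to controls.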
HCV inhibitor: qHTS Assay for Inhibitors of Hepatitis C Virus (HCV); Huh7.5.1 HCVcc-Cre infection, luciferase reporter, 44 h; Potency, µM (doses to about 41.8 µM), without a hit: at the top dose activity change, negative = inhibition, actives largely listed as inhibitors; hit rate 3.4% among 340,000; AID 651820, 2012; further: potency means the concentration at half of the fitted maximal effect; on the % scale 0 is the no-effect control and ±100 the full control effect
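Whole-lifecycle infectious HCVcc-Cre system; cells 1,000/well, compound then virus (~0.5 moi) added 4 h after plating, 44 h culture. Luciferase read 15 sec following 15 min substrate incubation, room temp.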
CHX counter: Cycloheximide Counterscreen for Small Molecule Inhibitors of Shiga Toxin; hit rate 12% among 300,000; cell reporter, cycloheximide protein synthesis inhibition counterscreen; max response, %; in the data active means max response mostly above about 13%, no sharp cut-off; inactive means mostly below about 14%; further: read at 38.3 µM for the half of the compounds with a filed dose; 0% is about no effect
Pf growth 96h: Primary qHTS for delayed death inhibitors of the malarial parasite plastid, 96 hour incubation; hit rate 6.9% among 320,000; Potency, µM (highest dose often 28.7 µM), for inactives: at the highest dose activity change, negative = inhibition, most hits filed as inhibitors; P. falciparum luciferase reporter growth, 96 h; further: potency means the concentration at half of the fitted maximal effect; on the % scale 0 is the no-effect control and ±100 the full control effect
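Two-generation exposure (96 h) targets delayed-death phenotype. Reporter parasites carrying integrated firefly luciferase, in red cells at 2% hematocrit and 0.05% parasitemia final, kept at 37 C, 5% CO2; luminescence loss indicates inhibition.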
Pf growth 48h: Primary qHTS for delayed death inhibitors of the malarial parasite plastid, 48 hour incubation; Potency, µM (doses to about 28.7 µM), without a hit: top-dose activity change, negative = inhibition, actives largely listed as inhibitors; hit rate 5.9% among 310,000; P. falciparum luciferase growth in erythrocytes, 48 h; further: potency means the concentration at half of the fitted maximal effect; on the % scale 0 is the no-effect control and ±100 the full control effect
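Luciferase-expressing P. falciparum in infected erythrocytes (2% hematocrit, 0.1% parasitemia final) in RPMI 1640/0.5% Albumax were exposed to compound for 48 hours at 37 C, 5% CO2; growth read as luminescence.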
Starred values were filed as active, the others as inactive; ? = inconclusive; . = not tested or not shown; [ ] = remark or other dose. Unless noted, the call rests on the fitted dose curve; in most records, active means well fitted inhibition curve with a large enough effect; inconclusive means small, poorly fitted or top-dose-only effect, or another doubt; inactive means no such curve, though single readings can be large or run the other way.

SMILES	Shiga toxin inh	HCMV antiviral	HCV inhibitor	CHX counter	Pf growth 96h	Pf growth 48h
CCOCC(=O)Nc1cc(C(=O)Nc2cccc(C)c2C)ccc1Cl	-16	-23	-9%	13	?	-3%
Cc1ccccc1CNC(=O)C(C)N(c1ccccc1)S(C)(=O)=O (stereo unspecified)	.	-18	.	.	.	.
COc1ccccc1C(=O)Nc1nc2n(n1)C(c1ccc(F)cc1)C=C(c1ccc(Cl)cc1)N2 (stereo unspecified)	.	-22	.	.	.	.
COc1cccc(NC(=S)NN=C2CCCCCC2)c1	53*	-20	-7%	26*	?	139%
O=C(c1cc(COc2ccc(F)cc2Cl)on1)N(Cc1ccncc1)CC1CCCO1 (stereo unspecified)	-6	-61*	?	-2	-27%	?
Cn1c(=O)n(C)c2cc(S(=O)(=O)N3CCN(c4ccccc4)CC3)ccc21	-3	-6	14%	-1	0%	15%
COc1ccc(OC)c(N(C(=O)c2snc(C(N)=O)c2N)C(C(=O)NCc2ccccc2)c2ccc(O)cc2)c1 (stereo unspecified)	1	0	?	-3	13µM*	10µM*
CCCNC(=O)N1[C@H]2CC[C@@H]1C(C(=O)OC)=C(c1ccc(F)cc1F)C2	.	-16	10%	.	29%	39%
O=C(O)[C@@H]1CCCN1C(=O)CCc1c[nH]c2ccccc12	-6	41	19%	1	29%	47%
CCOC(=O)c1c(C)oc2nc(C)nc(Nc3ccc(C)c(Cl)c3)c12	.	17	.	.	.	.
O=C(CN1c2ccccc2Sc2ccccc21)NNC(=O)Nc1cccc(Cl)c1	-14	-73*	-20%	1	-23%	-8%
CCOc1cc(/C=C2/C(=N)N3C(=NC2=O)SN=C3S(=O)(=O)C(C)C)ccc1OC(=O)c1ccco1	3	-22	1%	-1	8.3µM*	-8%
Cc1nn(-c2nc(-c3ccc(F)cc3)cc(C(F)(F)F)n2)c(C)c1Br	.	-18	.	.	.	.
O=C(COCc1cc(-c2ccc3c(c2)OCO3)on1)N1CCN(c2cccc(C(F)(F)F)c2)CC1	17	0	-24%	-4	3%	?
CC(C)n1cc(CN2CCCC(CO)(Cc3cccc(Cl)c3)C2)cn1 (stereo unspecified)	-12	-20	1%	1	?	?
Cc1c(CN2CCC(CO)(CCOc3ccccc3)CC2)[nH]c2c(Cl)cccc12	-26	-25	14µM*	-2	13%	?
CC1=C(C(N)=O)C(c2ccccn2)n2nc(-c3ccccc3Cl)nc2N1 (stereo unspecified)	-1	12	4%	10	10µM*	4%
O=C(Oc1ccccc1)c1cc2ccccc2oc1=O	16	-30	-7%	15	40%	21%
CCOc1cc(/C=C2/C(=N)N3C(=NC2=O)SN=C3S(=O)(=O)CC)ccc1OC(=O)c1ccco1	12	-14	9%	-2	10µM*	-4%
CC(C)CC1Nc2ncnc(N3CCN(c4ccccc4)CC3)c2N(Cc2ccc(Cl)cc2)C1=O (stereo unspecified)	.	-12	-29%	.	9.3µM*	9.3µM*
CN(C)c1ccc(N2C(=NC(=O)CCc3ccccc3)SC3CS(=O)(=O)CC32)cc1 (stereo unspecified)	24	0	9%	19*	12µM*	?
O=C(OCC(=O)N1CCc2ccccc2C1)c1cccnc1Cl	114*	-40	-14%	36*	14%	12%
CCC(C)C(N)C(=O)NC(CC(N)=O)C(=O)NC(CC(C)C)C(=O)NC(CCCCN)C(=O)NC(C)C(=O)NC(CC(C)C)C(=O)NC(C)C(=O)NC(C)C(=O)NC(CC(C)C)C(=O)NC(C)C(=O)NC(CCCCN)C(=O)NC(CCCCN)C(=O)NC(C(=O)NC(CC(C)C)C(N)=O)C(C)CC (stereo unspecified)	-16	.	.	-9	.	.
Cc1cn2c(=O)cc(COc3ccc(NC(=O)c4ccccc4C)cc3)nc2s1	.	1	.	.	.	.
O=C(N/N=C/c1ccccc1[N+](=O)[O-])c1ccncc1	40*	8	3%	21*	0.17µM*	75%
SMILES	Shiga toxin inh	HCMV antiviral	HCV inhibitor	CHX counter	Pf growth 96h	Pf growth 48h
O=C(c1cc2nc(-c3cccs3)cc(C(F)(F)F)n2n1)N1CCCc2ccccc21	26	?	10µM*	20*	?	?
CCOC(=O)n1ccn(C)c1=S	.	7	.	.	-10%[12.8 µM]	11%[12.8 µM]
CC1CN=C(NCCc2ccccc2)S1 (stereo unspecified)	24	89	16%	11	?	17%
Fc1cccc(CSc2nc(NCCc3ccccc3)c3ccccc3n2)c1	.	35	.	.	.	.
COCc1cc(Sc2cccc(Cl)c2Cl)nc(-c2ccccc2)n1	-12	-33	?	-4	12µM*	?
CC(C)C(=O)NNC(=O)c1ccccn1	1	4	5%	5	13µM*	?
NS(=O)(=O)c1ccc(CCNc2nc3c(-c4cccc(F)c4)nnn3c3ccc(Cl)cc23)cc1	.	-102*	.	.	.	.
O=C(/C=C/c1ccc2c(c1)OCO2)c1c(O)n(CCc2ccccc2)c(=O)[nH]c1=O	-10	-84*	8%	-1	?	?
Fc1ccc(Cn2nnnc2C(c2ccc(Cl)cc2)N2CCSCC2)cc1 (stereo unspecified)	-3	-16	-5%	-2	23%	?
Cc1ccc(-n2ccn(CC(=O)NCCc3ccccc3)c(=O)c2=O)cc1C	18	?	-1%	33*	4%	48%
O=C(Nc1ccc2c(c1)OCO2)c1cc(C2CC2)on1	52*	46	-9%	34*	1%	22%
COc1ccc(NC(=O)c2cc(=O)c3cc(C)cc(C)c3o2)cc1	.	-7	.	.	.	.
COc1cccc(-c2nc(C(=O)NCCCN3CCOCC3)cc3c2[nH]c2ccccc23)c1	1	-74*	11µM*	1	8.3µM*	13µM*
COc1ccc(C(=O)/C=C/NCc2ccc(C)cc2)cc1	.	-61*	-28%	.	.	.
Cc1ccc(NC(=O)C[n+]2cc(-c3ccccc3)n3c2CCC3)cc1	19	?	?	2	2.1µM*	10µM*
OCC1(CCOc2ccccc2)CCN(Cc2ccc3c(c2)OCCO3)CC1	-42	-14	3%	1	12µM*	-10%
COC(=O)[C@]12CCCCC=C1N(Cc1ccc3c(c1)OCO3)C(=O)[C@H](CC(=O)N1CCCCC1)C2	.	-70*	.	.	.	.
COc1ccc(NC(=O)c2cc(-c3ccc(F)cc3)no2)cc1OC	.	-4	.	.	.	.
